Reference: PubChem BioAssay AID1159580 (chemical genetic matrix, 2015)
Hit rate of the full screen: of about 5,500 compounds, about 2,000 (36%) were called active. Roughly 18% stayed inconclusive and do not appear here. Cut-off read from the data, not from the text of the source: active = normalized growth mostly below about 0.91 (no sharp cut-off); inconclusive = no clear call, values can overlap the other calls; inactive = mostly above about 0.92. The list shows a part of the results.

Assay: chemical genetic growth profiling, strain panel (AID 1159580);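 note: tested at 20 µM; growth read once vehicle control cultures reached saturation at 30 °C; 1 = growth at the plate median or of vehicle wells; lower values mean less growth of the strain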
Details: S. cerevisiae deletion strains, growth OD
[1] = locus YAR019C, strain CDC15, stronger effect = lower value
[2] = locus YBL105C, strain PKC1, stronger effect = lower value
[3] = locus YBR135W, strain CKS1, stronger effect = lower value
[4] = locus YBR136W, strain MEC1, stronger effect = lower value
[5] = locus YBR160W, strain CDC28, stronger effect = lower value
[6] = locus YDL017W, strain CDC7, stronger effect = lower value
[7] = locus YDL028C, strain MPS1, stronger effect = lower value
[8] = locus YDL101C, strain DUN1, stronger effect = lower value
[9] = locus YDL108W, strain KIN28, stronger effect = lower value
[10] = locus YDL132W, strain cdc53, stronger effect = lower value
[11] = locus YDL214C, strain PRR2, stronger effect = lower value
[12] = locus YDR052C, strain DBF4, stronger effect = lower value
[13] = locus YDR054C, strain cdc34, stronger effect = lower value
[14] = locus YDR226W, strain ADK1, stronger effect = lower value
[15] = locus YDR477W, strain SNF1, stronger effect = lower value
[16] = locus YER123W, strain YCK3, stronger effect = lower value
[17] = locus YER133W, strain GLC7, stronger effect = lower value
[18] = locus YFL009W, strain cdc4, stronger effect = lower value
[19] = locus YFL029C, strain CAK1, stronger effect = lower value
[20] = locus YFR003C, strain YPI1, stronger effect = lower value
[21] = locus YFR019W, strain FAB1, stronger effect = lower value
[22] = locus YFR028C, strain CDC14, stronger effect = lower value
[23] = locus YGR040W, strain KSS1, stronger effect = lower value
[24] = locus YGR052W, strain FMP48, stronger effect = lower value
[25] = locus YGR092W, strain DBF2, stronger effect = lower value
[26] = locus YHR030C, strain SLT2, stronger effect = lower value
[27] = locus YHR079C, strain IRE1, stronger effect = lower value
[28] = locus YHR082C, strain KSP1, stronger effect = lower value
[29] = locus YHR205W, strain SCH9, stronger effect = lower value
[30] = locus YIL147C, strain SLN1, stronger effect = lower value
[31] = locus YJL095W, strain BCK1, stronger effect = lower value
[32] = locus YJL128C, strain PBS2, stronger effect = lower value
[33] = locus YJL157C, strain FAR1, stronger effect = lower value
[34] = locus YJR016C, strain ILV3, stronger effect = lower value
[35] = locus YJR066W, strain TOR1 (second series), stronger effect = lower value
[36] = locus YJR066W, strain TOR1, stronger effect = lower value
[37] = locus YKL048C, strain ELM1, stronger effect = lower value
[38] = locus YKL067W, strain YNK1, stronger effect = lower value
[39] = locus YKL101W, strain HSL1, stronger effect = lower value
[40] = locus YKL193C, strain SDS22, stronger effect = lower value
[41] = locus YKL203C, strain TOR2, stronger effect = lower value
[42] = locus YLR113W, strain HOG1, stronger effect = lower value
[43] = locus YLR133W, strain CKI1, stronger effect = lower value
[44] = locus YLR403W, strain SFP1, stronger effect = lower value
[45] = locus YML070W, strain DAK1, stronger effect = lower value
[46] = locus YMR001C, strain CDC5, stronger effect = lower value
[47] = locus YMR205C, strain PFK2 (second series), stronger effect = lower value
[48] = locus YMR277W, strain FCP1, stronger effect = lower value
[49] = locus YNL006W, strain LST8, stronger effect = lower value
[50] = locus YNL020C, strain ARK1, stronger effect = lower value
[51] = locus YNL161W, strain CBK1, stronger effect = lower value
[52] = locus YNL183C, strain NPR1, stronger effect = lower value
[53] = locus YNL207W, strain RIO2, stronger effect = lower value
[54] = locus YNL222W, strain SSU72, stronger effect = lower value
[55] = locus YNL307C, strain MCK1 (second series), stronger effect = lower value
[56] = locus YOL078W, strain AVO1, stronger effect = lower value
[57] = locus YOL136C, strain PFK27, stronger effect = lower value
[58] = locus YOR061W, strain CKA2, stronger effect = lower value
[59] = locus YOR119C, strain RIO1, stronger effect = lower value
[60] = locus YOR231W, strain MKK1, stronger effect = lower value
[61] = locus YOR329C, strain SCD5, stronger effect = lower value
[62] = locus YPL031C, strain PHO85, stronger effect = lower value
[63] = locus YPL153C, strain RAD53, stronger effect = lower value
[64] = locus YPL204W, strain HRR25, stronger effect = lower value
[65] = locus YPL209C, strain IPL1, stronger effect = lower value
[66] = locus YPL256C, strain CLN2, stronger effect = lower value
[67] = locus YPR025C, strain CCL1, stronger effect = lower value
[68] = locus YPR106W, strain ISR1, stronger effect = lower value
[69] = locus YPR111W, strain DBF20, stronger effect = lower value
[70] = strain NNK1, stronger effect = lower value
[71] = strain TSCII, stronger effect = lower value

O=C(Nc1cc(Cl)cc(Cl)c1)Nc1cc(-c2cccs2)[nH]n1
normalized growth [1]: 0.957 (inactive)
normalized growth [2]: 0.97 (inactive)
normalized growth [3]: 0.958 (inactive)
normalized growth [4]: 0.972 (inactive)
normalized growth [5]: 0.959 (inactive)
normalized growth [6]: 0.971 (inactive)
normalized growth [7]: 0.964 (inactive)
normalized growth [8]: 0.972 (inactive)
normalized growth [9]: 0.97 (inactive)
normalized growth [10]: 0.949 (inactive)
normalized growth [11]: 0.826 (inactive)
normalized growth [12]: 0.978 (inactive)
normalized growth [13]: 0.95 (inactive)
normalized growth [14]: 0.973 (inactive)
normalized growth [15]: 0.85 (inactive)
normalized growth [16]: 0.712 (inactive)
normalized growth [17]: 0.864 (inactive)
normalized growth [18]: 0.956 (inactive)
normalized growth [19]: 0.956 (inactive)
normalized growth [20]: 0.964 (inactive)
normalized growth [21]: 0.759 (active)
normalized growth [22]: 0.967 (inactive)
normalized growth [23]: 0.816 (inactive)
normalized growth [24]: 0.916 (inactive)
normalized growth [25]: 0.686 (inactive)
normalized growth [26]: 0.459 (active)
normalized growth [27]: 0.734 (inactive)
normalized growth [28]: 0.733 (inactive)
normalized growth [29]: 0.796 (inactive)
normalized growth [30]: 0.967 (inactive)
normalized growth [31]: 0.739 (inactive)
normalized growth [32]: 0.982 (inactive)
normalized growth [33]: 0.849 (inactive)
normalized growth [34]: 0.948 (inactive)
normalized growth [35]: 0.8 (inactive)
normalized growth [36]: 0.762 (inactive)
normalized growth [37]: 0.89 (inactive)
normalized growth [38]: 0.854 (inactive)
normalized growth [39]: 0.861 (inactive)
normalized growth [40]: 0.958 (inactive)
normalized growth [41]: 0.872 (inactive)
normalized growth [42]: 0.825 (active)
normalized growth [43]: 0.851 (inactive)
normalized growth [44]: 0.806 (inactive)
normalized growth [45]: 0.815 (inactive)
normalized growth [46]: 0.965 (inactive)
normalized growth [47]: 0.88 (inactive)
normalized growth [48]: 0.959 (inactive)
normalized growth [49]: 0.955 (inactive)
normalized growth [50]: 0.854 (inactive)
normalized growth [51]: 0.959 (inactive)
normalized growth [52]: 0.772 (inactive)
normalized growth [53]: 0.949 (inactive)
normalized growth [54]: 0.957 (inactive)
normalized growth [55]: 0.744 (inactive)
normalized growth [56]: 0.954 (inactive)
normalized growth [57]: 0.763 (inactive)
normalized growth [58]: 0.891 (inactive)
normalized growth [59]: 0.906 (inactive)
normalized growth [60]: 0.817 (inactive)
normalized growth [61]: 0.962 (inactive)
normalized growth [62]: 0.791 (inactive)
normalized growth [63]: 0.739 (inactive)
normalized growth [64]: 0.669 (inactive)
normalized growth [65]: 0.958 (inactive)
normalized growth [66]: 0.755 (active)
normalized growth [67]: 0.963 (inactive)
normalized growth [68]: 0.953 (inactive)
normalized growth [69]: 0.947 (inactive)
normalized growth [70]: 0.948 (inactive)
normalized growth [71]: 0.961 (inactive)

S=C(Nc1cc(-c2cccs2)[nH]n1)Nc1ccccc1Cl
normalized growth [1]: 0.93 (inactive)
normalized growth [2]: 0.938 (inactive)
normalized growth [3]: 0.934 (inactive)
normalized growth [4]: 0.934 (inactive)
normalized growth [5]: 0.943 (inactive)
normalized growth [6]: 0.938 (inactive)
normalized growth [7]: 0.932 (inactive)
normalized growth [8]: 0.945 (inactive)
normalized growth [9]: 0.938 (inactive)
normalized growth [10]: 0.955 (inactive)
normalized growth [11]: 0.825 (inactive)
normalized growth [12]: 0.942 (inactive)
normalized growth [13]: 0.916 (inactive)
normalized growth [14]: 0.939 (inactive)
normalized growth [15]: 0.816 (inactive)
normalized growth [16]: 0.755 (inactive)
normalized growth [17]: 0.809 (inactive)
normalized growth [18]: 0.929 (inactive)
normalized growth [19]: 0.925 (inactive)
normalized growth [20]: 0.934 (inactive)
normalized growth [21]: 0.859 (inactive)
normalized growth [22]: 0.932 (inactive)
normalized growth [23]: 0.819 (inactive)
normalized growth [24]: 0.908 (inactive)
normalized growth [25]: 0.796 (inactive)
normalized growth [26]: 0.616 (active)
normalized growth [27]: 0.842 (inactive)
normalized growth [28]: 0.821 (inactive)
normalized growth [29]: 0.813 (inactive)
normalized growth [30]: 0.93 (inactive)
normalized growth [31]: 0.748 (inactive)
normalized growth [32]: 0.908 (inactive)
normalized growth [33]: 0.836 (inactive)
normalized growth [34]: 0.935 (inactive)
normalized growth [35]: 0.778 (inactive)
normalized growth [36]: 0.773 (inactive)
normalized growth [37]: 0.885 (inactive)
normalized growth [38]: 0.835 (inactive)
normalized growth [39]: 0.891 (inactive)
normalized growth [40]: 0.917 (inactive)
normalized growth [41]: 0.866 (inactive)
normalized growth [42]: 0.739 (active)
normalized growth [43]: 0.858 (inactive)
normalized growth [44]: 0.827 (inactive)
normalized growth [45]: 0.834 (inactive)
normalized growth [46]: 0.927 (inactive)
normalized growth [47]: 0.877 (inactive)
normalized growth [48]: 0.93 (inactive)
normalized growth [49]: 0.937 (inactive)
normalized growth [50]: 0.837 (inactive)
normalized growth [51]: 0.938 (inactive)
normalized growth [52]: 0.803 (inactive)
normalized growth [53]: 0.913 (inactive)
normalized growth [54]: 0.939 (inactive)
normalized growth [55]: 0.746 (inactive)
normalized growth [56]: 0.932 (inactive)
normalized growth [57]: 0.859 (inactive)
normalized growth [58]: 0.859 (inactive)
normalized growth [59]: 0.88 (inactive)
normalized growth [60]: 0.829 (inactive)
normalized growth [61]: 0.935 (inactive)
normalized growth [62]: 0.8 (inactive)
normalized growth [63]: 0.804 (inactive)
normalized growth [64]: 0.791 (inactive)
normalized growth [65]: 0.942 (inactive)
normalized growth [66]: 0.72 (active)
normalized growth [67]: 0.936 (inactive)
normalized growth [68]: 0.932 (inactive)
normalized growth [69]: 0.942 (inactive)
normalized growth [70]: 0.94 (inactive)
normalized growth [71]: 0.936 (inactive)

O=C(Nc1cc(Cl)cc(Cl)c1)Nc1cc(-c2ccco2)[nH]n1
normalized growth [2]: 0.935 (inactive)
normalized growth [3]: 0.929 (inactive)
normalized growth [4]: 0.935 (inactive)
normalized growth [5]: 0.942 (inactive)
normalized growth [6]: 0.95 (inactive)
normalized growth [7]: 0.937 (inactive)
normalized growth [9]: 0.938 (inactive)
normalized growth [10]: 0.608 (active)
normalized growth [11]: 0.293 (active)
normalized growth [12]: 0.945 (inactive)
normalized growth [13]: 0.566 (active)
normalized growth [14]: 0.94 (inactive)
normalized growth [15]: 0.294 (active)
normalized growth [16]: 0.15 (active)
normalized growth [17]: 0.269 (active)
normalized growth [19]: 0.616 (active)
normalized growth [20]: 0.94 (inactive)
normalized growth [21]: 0.147 (active)
normalized growth [22]: 0.935 (inactive)
normalized growth [23]: 0.288 (active)
normalized growth [24]: 0.23 (active)
normalized growth [25]: 0.128 (active)
normalized growth [26]: 0.103 (active)
normalized growth [27]: 0.119 (active)
normalized growth [28]: 0.209 (active)
normalized growth [29]: 0.287 (active)
normalized growth [30]: 0.934 (inactive)
normalized growth [31]: 0.112 (active)
normalized growth [32]: 0.944 (inactive)
normalized growth [33]: 0.257 (active)
normalized growth [34]: 0.928 (inactive)
normalized growth [35]: 0.129 (active)
normalized growth [36]: 0.142 (active)
normalized growth [37]: 0.454 (active)
normalized growth [38]: 0.316 (active)
normalized growth [39]: 0.38 (active)
normalized growth [41]: 0.253 (active)
normalized growth [42]: 0.146 (active)
normalized growth [43]: 0.295 (active)
normalized growth [44]: 0.229 (active)
normalized growth [45]: 0.181 (active)
normalized growth [46]: 0.935 (inactive)
normalized growth [47]: 0.496 (active)
normalized growth [48]: 0.777 (active)
normalized growth [49]: 0.839 (active)
normalized growth [50]: 0.3 (active)
normalized growth [51]: 0.948 (inactive)
normalized growth [52]: 0.169 (active)
normalized growth [53]: 0.894 (inactive)
normalized growth [54]: 0.923 (inactive)
normalized growth [55]: 0.202 (active)
normalized growth [57]: 0.166 (active)
normalized growth [58]: 0.322 (active)
normalized growth [59]: 0.245 (active)
normalized growth [60]: 0.115 (active)
normalized growth [61]: 0.951 (inactive)
normalized growth [62]: 0.204 (active)
normalized growth [63]: 0.145 (active)
normalized growth [64]: 0.163 (active)
normalized growth [65]: 0.941 (inactive)
normalized growth [66]: 0.14 (active)
normalized growth [67]: 0.93 (inactive)
normalized growth [68]: 0.943 (inactive)
normalized growth [69]: 0.944 (inactive)
normalized growth [70]: 0.913 (inactive)
